Giardia FBPA inh = qHTS Assay for Inhibitors of Fructose-1,6-bisphosphate Aldolase from Giardia Lamblia. purified Giardia FBPA. Potency, µM (titrated, usually from 59.6 µM), for the others: top-dose activity, negative = inhibition, most hits filed as inhibitors. hit rate 0.71% among 290,000; note: potency is the fitted concentration of half-maximal effect; nearly all actives have a fitted effect of over 55% in size
Target sequence (A8B2U2 whole entry, looked up): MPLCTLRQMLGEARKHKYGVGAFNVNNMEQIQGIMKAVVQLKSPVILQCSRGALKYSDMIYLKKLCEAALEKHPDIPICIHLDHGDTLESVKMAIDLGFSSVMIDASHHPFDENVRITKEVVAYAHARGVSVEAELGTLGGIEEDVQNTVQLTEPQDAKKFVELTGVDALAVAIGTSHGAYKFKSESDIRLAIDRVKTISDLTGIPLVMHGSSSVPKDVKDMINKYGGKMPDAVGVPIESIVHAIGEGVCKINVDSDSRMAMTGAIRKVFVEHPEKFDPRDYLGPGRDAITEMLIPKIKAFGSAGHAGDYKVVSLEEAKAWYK
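Giardia FBPA (40 nM reagent) was preincubated 10 min at RT with compound (up to 57.5 uM final), then substrate plus GAPDH/TPI/NAD/arsenate coupling system with diaphorase/resazurin was added; resorufin fluorescence (525/598 nm) was read after 20 min.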
Sm TGR inh = qHTS Assay for the Inhibitors of Schistosoma Mansoni Peroxiredoxins; AID 485364, 2010; purified TGR, DTNB reduction, TNB absorbance 405 nm; hit rate 3% among 360,000; Potency, µM (series often up to 114 µM), for inactives: top-dose activity change, negative = inhibition, most hits filed as inhibitors; Schistosoma mansoni thioredoxin glutathione reductase (TGR), Q962Y6; note: potency is the fitted concentration of half-maximal effect; nearly all actives have a fitted effect of over 60% in size
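TGR 20 nM + NADPH 100 uM (dispensed conc.), cpd preinc 15 min RT; start with NADPH (500 uM addition) then DTNB (15 mM addition). Kinetic TNB absorbance, 405 nm filter. Four-parameter Hill fit across titration.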
Pf growth 48h = Primary qHTS for delayed death inhibitors of the malarial parasite plastid, 48 hour incubation; P. falciparum luciferase growth in erythrocytes, 48 h; Potency, µM (doses to about 28.7 µM), inactives show at the top dose activity change, negative = inhibition, actives largely listed as inhibitors; hit rate 5.9% among 310,000; note: potency is the fitted concentration of half-maximal effect
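Luciferase-expressing P. falciparum in infected erythrocytes (2% hematocrit, 0.1% parasitemia final) in RPMI 1640/0.5% Albumax were exposed to compound for 48 hours at 37 C, 5% CO2; growth read as luminescence.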
HCMV antiviral = qHTS Assay for inhibitors of the human cytomegalovirus (HCMV) | HFF cells, HCMV-luciferase reporter, 72 h; hits give low values | activity change, negative = inhibition, % at 57.5 µM | hit rate 4.5% among 410,000 | AID 1259415, 2018; in the data active = activity change below about -60%; inconclusive = no clear call, values can overlap the other calls; inactive = above about -39%
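Compounds were evaluated in HFFs infected with an HCMV luciferase reporter virus (MOI 1 PFU/cell). Luciferase in lysates collected 72 h post infection served as the replication measure.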
Pf growth 96h = Primary qHTS for delayed death inhibitors of the malarial parasite plastid, 96 hour incubation. P. falciparum luciferase reporter growth, 96 h. Potency, µM (top dose mostly 28.7 µM), without a hit: top-dose activity change, negative = inhibition, most hits filed as inhibitors. hit rate 6.9% among 320,000; note: potency is the fitted concentration of half-maximal effect
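Plates of compound plus infected erythrocytes (2% hematocrit, 0.05% parasitemia final) incubate 96 hours, 37 C, 5% CO2. Detection reagent added; reduced luminescence from the parasites' luciferase reporter flags inhibition.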
Numbers without * were called inactive; i = inactive; ? = inconclusive; . = no result shown; [ ] = dose if it differs, or a comment. A selection: hits, their analogues and other compounds. The true share with any hit is near 14%. Unless noted, calls come from the whole dose curve; as a rule, active = well fitted curve in the direction sought with a large enough effect; inconclusive = small, poorly fitted or top-dose-only effect, or another doubt; inactive = no such curve, though single readings can be large; an effect the other way counts as inactive or inconclusive. % is set by controls: 0 for no effect and ±100 for the full control effect.

SMILES | Giardia FBPA inh | Sm TGR inh | Pf growth 48h | HCMV antiviral | Pf growth 96h
Cc1onc(-c2c(Cl)cccc2Cl)c1C(=O)Nc1ccc2c(C(F)(F)F)cc(=O)oc2c1 | -0.7% | 15.9% | ? | -12.3 | 2.33µM*
Cc1ccc(S(=O)(=O)N2[C@H](CC(=O)c3cccc4ccccc34)OC[C@@H]2C(C)C)cc1 | . | . | . | 80.6 | .
Cc1ccc(-c2ccc(=O)n(CC(=O)Nc3ccc(C)cc3Cl)n2)cc1 | . | 2.2% | . | 3.9 | .
COc1ccc(-c2nccc3[nH]nc(-c4ccccc4)c23)cc1 | . | . | . | -18.5 | .
COc1ccc(-n2nc(C(=O)NCC(=O)N3CCC4(CC3)OCCO4)c3ccccc3c2=O)cc1OC | 2.1% | -4.7% | ? | 129.8 | 4.65µM*
COc1ccc(-n2cc(C(=O)N(CCN(C)C)Cc3ccccc3)c3ccccc3c2=O)cc1 | . | -8.1% | . | -21.1 | .
COc1cccc(C2c3[nH]c4ccccc4c3C[C@H]3C(=O)N(C4CCN(Cc5ccccc5)CC4)CC(=O)N23)c1 (some centres undefined) | 7.4% | 0.2% | 4.65µM* | -5.2 | 3.7µM*
CC(C)Cn1cc(C(=O)NCC2CCCO2)c2c3ccccc3n(C)c2c1=O (centres undefined) | -16.7% | -22.8% | 13.1µM* | 28.2 | -41.2%
CC(C)(C)Nc1c([N+](=O)[O-])c(=O)sc2ccccc12 | -4.6% | -6.1% | 18.9% | 13.7 | -16.6%
Cc1nc([N+](=O)[O-])c(C(=O)OCc2cccc(Br)c2)n1C | 1.6% | 3.1% | 2.3% | 6.4 | 7.38µM*
Cn1c(SCC(=O)N2CCN(c3ccccc3)CC2)nnc1-c1ccncc1 | 3.1% | -6.0% | -25.8% | 53.0 | 11.7µM*
S=C(Nc1ccc(Cl)cc1)NC1CCN(Cc2ccccc2)CC1 | 5.1% | 1.2% | ? | -35.4 | 6.57µM*
CCCn1c(CC)nc([N+](=O)[O-])c1S(=O)(=O)c1ccccc1 | 0.9% | ? | 10.4µM* | 33.3 | ?
CCOC(=O)/C=C(C)/C=C/CC(C)CCCC(C)C (centres undefined) | . | . | -0.4% | . | -104.2%
O=C(Nc1ccc(Cl)cc1)C1C2C=CC3(O2)C1C(=O)N(CCN1CCCCC1)C3C(=O)NC1CCCCC1 (centres undefined) | 9.6% | -4.4% | ? | 5.4 | ?
COc1ccc(S(=O)(=O)N(Cc2nc(-c3ccc(Cl)cc3)no2)C2CCCCC2)cc1 | . | -1.9% | . | -23.5 | .
COc1ccccc1C(=O)N1c2ncnn2C2(CCCCC2)[C@@H]2CCCC[C@@H]21 | . | 0.0% | . | -5.2 | .
O=C(O)c1ccccc1OC(C(=O)Nc1cc(Cl)cc(Cl)c1)c1ccccc1 (centres undefined) | . | -0.2% | 11.7µM* | 10.8 | ?
CCSc1ncc(Cl)c(C(=O)Nc2nc3ccc(OC)cc3s2)n1 | . | -3.8% | . | -15.2 | .
CCOc1ccccc1CN1CCNC(=O)C1CC(=O)NCCCn1cccn1 (centres undefined) | . | ? | -10.1% | ? | 11.7µM*
Cc1ccc(OCC(=O)NCCNC(=O)c2ccccn2)cc1 | 3.1% | 6.3% | 31.7% | -21.8 | 24.0%
CN1C(=O)C(n2cccc2)c2ccccc21 (centres undefined) | . | . | . | -0.5 | .
CCOc1cc(/C=C/C(=O)O)ccc1OCc1ccccc1 | ? | 8.5% | 2.4% | -14.9 | 14.8%
COCCCNC(=O)c1c(N)n(Cc2ccco2)c2nc3ccccc3nc12 | ? | 3.98µM* | ? | 18.8 | ?
COC(=O)[C@@]12C[C@@H](CC(=O)N3CCC(c4ccccc4)CC3)C(=O)N(CCc3ccc(OC)c(OC)c3)C1=CCC(C)(C)C2 | . | . | . | 62.8 | .
SMILES | Giardia FBPA inh | Sm TGR inh | Pf growth 48h | HCMV antiviral | Pf growth 96h
O=C(CCCN1C(=O)c2cccc3cccc(c23)C1=O)NCc1ccco1 | 3.2% | 0.0% | -11.7% | -88.9* | 128.1%
C[n+]1c2n(c3ccccc31)N=C(c1ccc(Br)cc1)CS2 | 5.9% | -4.9% | ? | -1.9 | ?
O=C1NC(c2ccccc2)=C(c2nc3ccccc3s2)C(c2ccc(O)cc2)N1 (centres undefined) | -1.3% | -9.8% | 2.08µM* | . | 7.38µM*
Nc1nn(S(=O)(=O)c2ccccc2)cc1-c1cccc([N+](=O)[O-])c1 | -24.8% | -13.0% | 10.4µM* | -1.2 | 20.0%
CCC1OC(=O)C[C@H](O)C(C)[C@@H](O[C@@H]2OC(C)C(O)C(N(C)C)C2O)C(CCN2CC(C)CC(C)C2)CC(C)C(=O)/C=C/C(C)=C\[C@@H]1COC1OC(C)C(O)C(OC)C1OC (some centres undefined) | -0.9% | . | ? | . | 3.79µM*
O=C(COc1ccccc1)N=C1SC2CS(=O)(=O)CC2N1Cc1ccccc1 (centres undefined) | . | -6.5% | ? | -5.8 | 13.1µM*
N#CC(C#N)=C(N)Nc1cccc(Cl)c1 | -1.5% | -7.2% | -5.3% | 18.5 | -0.3%
COc1ccc(CCN2CCCC(CN(C)Cc3cc(Cl)c(O)c(OC)c3)C2)cc1 (centres undefined) | ? | 50.1µM* | 2.33µM* | 22.7 | 105.7%
O=C1NC(c2ccccc2)=C(c2ccc3ccccc3n2)C(c2ccncc2)N1 (centres undefined) | 2.8% | 0.6% | -2.6% | 47.4 | ?
CS(=O)(=O)N1CCN(c2ccccc2NC(=O)c2ccc(Br)o2)CC1 | 20.2% | -16.9% | 12.1% | 60.1 | 37.2%
CCSC1=N/C(=C\c2ccc(C(=O)O)cc2)C(=O)S1 | 6.7% | -19.5%[11.4 µM] | . | 38.6 | 13.1µM*
COc1ccc(C(=O)CN2CCOCC2)cc1F | -13.4% | -17.0% | 34.3% | 6.9 | 0.657µM*
CCCCc1cc(=O)oc2cc(OCC(=O)N3CCOCC3)ccc12 | 7.0% | -2.0% | 0.0% | -80.6* | 44.9%
Cc1cccc(N(C)C(=S)Oc2ccc3ccccc3c2)c1 | -22.9% | 9.4% | -19.2% | -60.6* | 13.4%
COc1ccc(C(O)c2ncc(-c3ccccc3)[nH]2)c(OC)c1 (centres undefined) | . | . | . | -66.5* | .
COc1ccc(-n2ccnc2SCC(=O)NC2CCCC2)cc1 | . | 1.8% | -7.5% | 8.7 | -1.2%
CC(=O)Nc1ccc(NC(=O)c2ccc(N(C)S(=O)(=O)c3ccc(C)cc3)cc2)cc1 | . | 6.5% | 0.8% | -8.0 | 10.4µM*
O=C(NC(=S)Nc1ccc(CN2CCCCC2)cc1)c1ccco1 | -29.9% | . | -3.0% | -31.3 | -15.9%
CCCNC(=O)OC[C@@H]1O[C@H](CCO/N=C(\C)CCN2CCc3nc(CC)c(CC)cc3C2)C=C[C@@H]1Oc1ccc(OC)cc1 | -7.5%[12.9 µM] | . | . | . | .
CCCOC(=O)c1ccc(NC(=O)C2C3C=CC(O3)C2C(=O)O)cc1 (centres undefined) | 8.9% | 20µM* | 53.8% | 17.0 | -0.5%
